Data: PubChem BioAssay (NCATS)
Results filed as inconclusive are left out. A call without a number means that no potency is given here. Unmarked numbers belong to inactive results. Active and inactive are the calls of the source. Calls come from the whole dose curve; as a rule, active = well fitted inhibition curve with a large enough effect; inconclusive = small, poorly fitted or top-dose-only effect; inactive = flat fitted curve, though single readings scatter.

System: TAB165
Assay: qHTS profiling for inhibitors of Plasmodium falciparum proliferation (AID 504749); note: nearly all actives have a fitted effect of over 60% in size
Details: P. falciparum in erythrocytes, SYBR Green DNA, 72 h; series mostly up to 28.7 µM
Outline: (§1)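 SYBR Green fluorescence (ex 485 nm, em 535 nm) reports parasite DNA after 72 h compound exposure of infected red cells at 0.3% parasitemia, 2.5% hematocrit; signal normalized to 0.29 uM artemisinin and vehicle wells.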
Potency is the fitted concentration of half-maximal effect.

Structure (SMILES) | Potency
CCC(C)(C)c1ccc(O)cc1 | inactive
C[C@]12CC[C@@H]3c4ccc(OC(=O)N(CCCl)CCCl)cc4CC[C@H]3[C@@H]1CC[C@@H]2O | inactive
CCCC(C)(COC(N)=O)COC(N)=O | inactive
Cc1nnc2n1-c1ccc(Cl)cc1C(c1ccccc1)=NC2 | inactive
CCC1(CC)C(=O)C=CNC1=O | inactive
C[C@](O)(CS(=O)(=O)c1ccc(F)cc1)C(=O)Nc1ccc(C#N)c(C(F)(F)F)c1 | inactive
COC1CC(=C(c2cccs2)c2cccs2)C[N+](C)(C)C1 (configuration not stated) | 14.1 µM (active)
CC(C)(C)NCC(O)c1cc(Cl)c(N)c(C(F)(F)F)c1 (configuration not stated) | 7.94 µM (active)
CN1C(=O)C(O)N=C(c2ccccc2)c2cc(Cl)ccc21 (configuration not stated) | inactive
Clc1ccc2c(c1)C(c1ccccc1)=NCc1nncn1-2 | inactive
O=c1oc2ccccc2c(O)c1Cc1c(O)c2ccccc2oc1=O | inactive
COP(=S)(OC)SCN1C(=O)c2ccccc2C1=O | inactive
O=C1CN=C(c2ccccc2)c2cc([N+](=O)[O-])ccc2N1 | inactive
COC(=O)C(c1ccccc1)C1CCCCN1 (configuration not stated) | inactive
CC(C)=CC1C(C(=O)OCN2C(=O)C3=C(CCCC3)C2=O)C1(C)C (configuration not stated) | inactive
O=C1Nc2ccc(Cl)cc2C(c2ccccc2)=NC1O (configuration not stated) | inactive
O=C1Nc2ccc(Cl)cc2C(c2ccccc2Cl)=NC1O (configuration not stated) | inactive
CN1C[C@H](C(=O)N[C@]2(C)O[C@@]3(O)[C@@H]4CCCN4C(=O)[C@H](Cc4ccccc4)N3C2=O)C=C2c3cccc4[nH]cc(c34)C[C@H]21 | 0.447 µM (active)
O=C(Nc1ccc(Br)cc1)c1cc(Br)cc(Br)c1O | inactive
COP(=S)(OC)Oc1ccc(SC)c(C)c1 | inactive
CCCCCCC(=O)CCCCCC/C=C/C[C@@H](O)[C@H](O)[C@@](N)(CO)C(=O)O | inactive
CN1C(=O)CC(=O)N(c2ccccc2)c2cc(Cl)ccc21 | inactive
CC(C)c1cccc(C(C)C)c1O | inactive

System: W2
Assay: as above
Details: P. falciparum in erythrocytes, SYBR Green DNA, 72 h; series mostly up to 28.7 µM
Outline: as §1

Structure (SMILES) | Potency | activity, negative = inhibition
COc1ccc2c(c1)C13CCCC[C@@H]1C(C2)N(C)CC3 (some centres not stated) | 1.2 µM (active) | –
CCCCC/C=C\C/C=C\C/C=C\C/C=C\CCCC(=O)NCC(=O)O | – | 6.9% [at 2.67 µM]
CCC(C)(C)c1ccc(O)cc1 | inactive | –
C[C@]12CC[C@@H]3c4ccc(OC(=O)N(CCCl)CCCl)cc4CC[C@H]3[C@@H]1CC[C@@H]2O | inactive | –
Cc1nnc2n1-c1ccc(Cl)cc1C(c1ccccc1)=NC2 | 4.78 µM (active) | –
CCC1(CC)C(=O)C=CNC1=O | inactive | –
C[C@](O)(CS(=O)(=O)c1ccc(F)cc1)C(=O)Nc1ccc(C#N)c(C(F)(F)F)c1 | inactive | –
CC(C)(C)NCC(O)c1cc(Cl)c(N)c(C(F)(F)F)c1 (configuration not stated) | 5.36 µM (active) | –
CN1C(=O)C(O)N=C(c2ccccc2)c2cc(Cl)ccc21 (configuration not stated) | inactive | –
Clc1ccc2c(c1)C(c1ccccc1)=NCc1nncn1-2 | inactive | –
O=c1oc2ccccc2c(O)c1Cc1c(O)c2ccccc2oc1=O | inactive | –
COP(=S)(OC)SCN1C(=O)c2ccccc2C1=O | inactive | –
O=C1CN=C(c2ccccc2)c2cc([N+](=O)[O-])ccc2N1 | inactive | –
O=C1c2ccccc2C(=O)c2ccccc21 | 6.75 µM (active) | –
COC(=O)C(c1ccccc1)C1CCCCN1 (configuration not stated) | 4.26 µM (active) | –
CC(C)=CC1C(C(=O)OCN2C(=O)C3=C(CCCC3)C2=O)C1(C)C (configuration not stated) | inactive | –
O=C1Nc2ccc(Cl)cc2C(c2ccccc2)=NC1O (configuration not stated) | inactive | –
O=C1Nc2ccc(Cl)cc2C(c2ccccc2Cl)=NC1O (configuration not stated) | inactive | –
CN1C[C@H](C(=O)N[C@]2(C)O[C@@]3(O)[C@@H]4CCCN4C(=O)[C@H](Cc4ccccc4)N3C2=O)C=C2c3cccc4[nH]cc(c34)C[C@H]21 | 0.0536 µM (active) | –
O=C(Nc1ccc(Br)cc1)c1cc(Br)cc(Br)c1O | inactive | –
COP(=S)(OC)Oc1ccc(SC)c(C)c1 | inactive | –
CN1C(=O)CC(=O)N(c2ccccc2)c2cc(Cl)ccc21 | inactive | –
CC(C)c1cccc(C(C)C)c1O | inactive | –
CCOP(=S)(OCC)Oc1ccc2c(C)c(Cl)c(=O)oc2c1 | 6.75 µM (active) | –
